# Assay results published in PubChem BioAssay AID504635 (The Scripps Research Institute Molecular Screening Center, 2011).
# The other results are listed elsewhere or left out. Values without a mark were called inactive. Activity calls are given as the source filed them. Cut-off read from the data, not from the text of the source: active = inhibition above about 18%; inactive = the rest.
# Molecular target: Troponin I, cardiac muscle (Homo sapiens) + Troponin T, cardiac muscle (Homo sapiens) + Troponin C, slow skeletal and cardiac muscles (Homo sapiens) (UniProt P19429+P45379+P63316)
# Experiment: calcium desensitizers of cardiac thin filaments – biochemical, fluorescence readout, confirmation (AID 504635)
# Details: reconstituted cardiac thin filaments, calcium sensitivity fluorescence; at 7.15 µM; active compounds read high
row,SMILES,inhibition
1,COc1ccc(NC(=O)CC2COc3ccccc3O2)c(OC)c1 (stereo not given),-2.46%
2,O=C(O)c1cccc(S(=O)(=O)Nc2ccc(O)cc2Sc2nc3ccccc3s2)c1,-6.09%
3,COc1cc(OC)cc(C(=O)NCC(=O)OCc2csc(-c3ccccc3)n2)c1,2.35%
4,Cc1ccc(S(=O)(=O)N(CC(=O)Nc2cccc([N+](=O)[O-])c2)Cc2ccc(Cl)cc2)cc1,-1.82%
5,CCCCn1c(=O)c(C(C)=O)c(O)c2ccccc21,-4.91%
6,C=CCNC(=O)COC(=O)c1ccccc1C(=O)N(C)C1CCCCC1,0.72%
7,Cc1cccc(N(C(=O)Cc2cccs2)C(C(=O)NC2CCCC2)c2ccsc2)c1 (stereo not given),-3.11%
8,CC1CCCC(NC(=O)COC(=O)[C@@H]2CC(O)CN2S(=O)(=O)c2ccc3c(c2)OCCO3)C1C (stereo not given in full),-1.77%
9,Cc1ccc(NC(=O)NC2CCCCC2)cc1S(=O)(=O)N1CCOCC1,-0.15%
10,O=c1ccc2c(-c3ccccc3S(=O)(=O)O)c3ccc(O)c(O)c3oc-2c1O,154% (active)
11,COC(=O)CCc1sc(Nc2ccc(Br)cc2)nc1-c1ccc(OC)cc1,1.8%
12,COC(=O)c1cccc(N(CC(=O)NCC2CCCO2)C(=O)CCC(=O)Nc2cc(C)on2)c1 (stereo not given),-2.6%
13,Cc1cc(NC(=O)CCC(=O)N(CC(=O)NCC2CCCO2)c2ccccc2)no1 (stereo not given),-4.68%
14,C/C(=N\NC(=O)C(N)=O)c1ccc2c(c1)OCCO2,-2.4%
15,COc1cccc(CNC(=O)C(=O)NCCC2CCCCN2S(=O)(=O)c2ccc(C)cc2)c1 (stereo not given),-4.1%
